# Assay results as given in paper PMC11006913.
# Residue numbers refer to the chain shown, from its start.
# What was measured:
# Assay in all cases: PBM; 200 nM protein, PBS
# Details in all cases: dsDNA, one strand shown
# [1] = biological target: HOXB9 (Homo sapiens, UniProt P17482 171-250, T197M)
# [2] = biological target: HOXC10 (Homo sapiens, UniProt Q9NYD6 254-340)
# [3] = biological target: HOXB9 (Homo sapiens, UniProt P17482 171-250)
# [4] = biological target: HOXC10 (Homo sapiens, UniProt Q9NYD6 254-340, K271E)
# Chain of HOXC10 (Homo sapiens, UniProt Q9NYD6 254-340, K271E) (Q9NYD6 254-340 K271E): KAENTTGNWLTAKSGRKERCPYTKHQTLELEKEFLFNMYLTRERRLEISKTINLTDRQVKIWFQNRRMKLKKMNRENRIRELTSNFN
# [5] = biological target: HOXB9 (Homo sapiens, UniProt P17482 171-250, R186Q)
# Chain of HOXB9 (Homo sapiens, UniProt P17482 171-250, R186Q) (P17482 171-250 R186Q): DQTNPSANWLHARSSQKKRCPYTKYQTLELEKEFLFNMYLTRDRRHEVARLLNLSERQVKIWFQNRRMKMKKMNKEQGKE
# [6] = biological target: VAX1 (Homo sapiens, UniProt Q5SQQ9 86-172)
# Chain of VAX1 (Homo sapiens, UniProt Q5SQQ9 86-172) (Q5SQQ9 86-172): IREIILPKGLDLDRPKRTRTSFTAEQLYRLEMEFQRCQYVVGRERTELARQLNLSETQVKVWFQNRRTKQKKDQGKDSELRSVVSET
# [7] = biological target: VAX1 (Homo sapiens, UniProt Q5SQQ9 86-172, T142I)
# Chain of VAX1 (Homo sapiens, UniProt Q5SQQ9 86-172, T142I) (Q5SQQ9 86-172 T142I): as the sequence (Q5SQQ9 86-172) above, with T57I counted along it
# [8] = biological target: VAX1 (Homo sapiens, UniProt Q5SQQ9 86-172, K157R)
# Chain of VAX1 (Homo sapiens, UniProt Q5SQQ9 86-172, K157R) (Q5SQQ9 86-172 K157R): as the sequence (Q5SQQ9 86-172) above, with K72R counted along it
# [9] = biological target: PRRX1 (Homo sapiens, UniProt P54821 80-166, F113S)
# Chain of PRRX1 (P54821 80-166 F113S): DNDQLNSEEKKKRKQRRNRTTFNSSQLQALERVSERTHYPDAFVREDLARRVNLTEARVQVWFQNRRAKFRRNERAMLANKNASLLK
# [10] = biological target: HOXB6 (Homo sapiens, UniProt P17509 132-218, K202E)
# Chain of HOXB6 (P17509 132-218 K202E): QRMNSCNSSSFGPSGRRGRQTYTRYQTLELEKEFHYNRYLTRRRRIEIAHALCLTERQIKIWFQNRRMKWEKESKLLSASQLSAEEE
# [11] = biological target: HOXC9 (Homo sapiens, UniProt P31274 178-260, K195R)
# Chain of HOXC9 (Homo sapiens, UniProt P31274 178-260, K195R) (P31274 178-260 K195R): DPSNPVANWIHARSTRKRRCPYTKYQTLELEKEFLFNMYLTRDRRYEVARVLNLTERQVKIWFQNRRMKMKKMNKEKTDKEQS
# [12] = biological target: HOXC9 (Homo sapiens, UniProt P31274 178-260)
# Chain of HOXC9 (Homo sapiens, UniProt P31274 178-260) (P31274 178-260): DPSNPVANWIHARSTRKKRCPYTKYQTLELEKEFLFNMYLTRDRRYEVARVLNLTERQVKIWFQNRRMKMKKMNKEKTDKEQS
# [13] = biological target: HOXC9 (Homo sapiens, UniProt P31274 178-260, R193K)
# Chain of HOXC9 (Homo sapiens, UniProt P31274 178-260, R193K) (P31274 178-260 R193K): as the sequence (P31274 178-260) above, with R16K counted along it
# [14] = biological target: PROP1 (Homo sapiens, UniProt O75360 56-141)
# Chain of PROP1 (Homo sapiens, UniProt O75360 56-141) (O75360 56-141): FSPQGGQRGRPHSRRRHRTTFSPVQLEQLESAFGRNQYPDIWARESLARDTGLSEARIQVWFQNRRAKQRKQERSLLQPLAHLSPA
# [15] = biological target: PROP1 (Homo sapiens, UniProt O75360 56-141, R99H)
# Chain of PROP1 (Homo sapiens, UniProt O75360 56-141, R99H) (O75360 56-141 R99H): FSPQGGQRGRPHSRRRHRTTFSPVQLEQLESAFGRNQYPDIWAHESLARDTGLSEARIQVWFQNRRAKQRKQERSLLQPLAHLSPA
# [16] = biological target: HOXC9 (Homo sapiens, UniProt P31274 178-260, R222W)
# Chain of HOXC9 (Homo sapiens, UniProt P31274 178-260, R222W) (P31274 178-260 R222W): as the sequence (P31274 178-260) above, with R45W counted along it
# [17] = biological target: PROP1 (Homo sapiens, UniProt O75360 56-141, F88S)
# Chain of PROP1 (Homo sapiens, UniProt O75360 56-141, F88S) (O75360 56-141 F88S): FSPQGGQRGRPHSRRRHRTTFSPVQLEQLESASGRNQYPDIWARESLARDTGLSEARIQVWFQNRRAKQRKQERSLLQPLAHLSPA
# [18] = biological target: T1, PAX4 (Homo sapiens, UniProt O43316 9-242, R200K)
# T1 sequence: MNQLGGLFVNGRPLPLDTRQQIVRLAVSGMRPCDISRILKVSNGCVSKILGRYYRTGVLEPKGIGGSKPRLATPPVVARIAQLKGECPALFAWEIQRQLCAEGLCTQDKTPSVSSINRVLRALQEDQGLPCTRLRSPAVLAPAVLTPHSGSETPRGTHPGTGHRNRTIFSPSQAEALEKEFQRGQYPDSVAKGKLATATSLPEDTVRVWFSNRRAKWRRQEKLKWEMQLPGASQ
# [19] = biological target: T2, PAX4 (Homo sapiens, UniProt O43316 9-242)
# T2 sequence: T1 sequence with K192R
# [20] = biological target: MSX2 (Homo sapiens, UniProt P35548 130-214, R199I)
# Chain of MSX2 (Homo sapiens, UniProt P35548 130-214, R199I) (P35548 130-214 R199I): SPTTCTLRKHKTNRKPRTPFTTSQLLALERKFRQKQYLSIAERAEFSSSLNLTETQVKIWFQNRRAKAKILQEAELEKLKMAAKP
# [21] = biological target: T3, PAX4 (Homo sapiens, UniProt O43316 9-242, R200Q)
# T3 sequence: T1 sequence with K192Q
# [22] = biological target: T4, PAX4 (Homo sapiens, UniProt O43316 9-242, F177V)
# T4 sequence: T1 sequence with F169V, K192R
# [23] = biological target: MSX2 (Homo sapiens, UniProt P35548 130-214)
# Chain of MSX2 (Homo sapiens, UniProt P35548 130-214) (P35548 130-214): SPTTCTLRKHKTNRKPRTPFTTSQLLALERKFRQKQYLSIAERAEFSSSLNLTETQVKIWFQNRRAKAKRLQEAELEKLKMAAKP
# [24] = biological target: T5, PAX4 (Homo sapiens, UniProt O43316 9-242, F177Y)
# T5 sequence: T1 sequence with F169Y, K192R
# [25] = biological target: MSX2 (Homo sapiens, UniProt P35548 130-214, F161Y)
# Chain of MSX2 (Homo sapiens, UniProt P35548 130-214, F161Y) (P35548 130-214 F161Y): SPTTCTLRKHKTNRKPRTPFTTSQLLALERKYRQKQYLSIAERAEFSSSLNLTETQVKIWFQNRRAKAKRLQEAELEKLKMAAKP
# [26] = biological target: T6, PAX4 (Homo sapiens, UniProt O43316 9-242, R227W)
# T6 sequence: T1 sequence with K192R, R219W
# [27] = biological target: HOXD13 (Homo sapiens, UniProt P35453 263-343, T313R)
# Chain of HOXD13 (Homo sapiens, UniProt P35453 263-343, T313R) (P35453 263-343 T313R): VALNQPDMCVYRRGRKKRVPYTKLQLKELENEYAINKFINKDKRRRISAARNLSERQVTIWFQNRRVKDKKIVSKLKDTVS
# [28] = biological target: HOXD13 (Homo sapiens, UniProt P35453 263-343)
# Chain of HOXD13 (Homo sapiens, UniProt P35453 263-343) (P35453 263-343): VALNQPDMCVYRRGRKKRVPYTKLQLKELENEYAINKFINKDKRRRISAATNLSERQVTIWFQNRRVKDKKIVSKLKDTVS
# [29] = biological target: HOXD13 (Homo sapiens, UniProt P35453 263-343, T313A)
# Chain of HOXD13 (Homo sapiens, UniProt P35453 263-343, T313A) (P35453 263-343 T313A): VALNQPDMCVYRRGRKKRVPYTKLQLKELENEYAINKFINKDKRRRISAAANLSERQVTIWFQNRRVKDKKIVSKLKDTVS
# [30] = biological target: ALX4 (Homo sapiens, UniProt Q9H161 200-286, Q225E)
# Chain of ALX4 (Q9H161 200-286 Q225E): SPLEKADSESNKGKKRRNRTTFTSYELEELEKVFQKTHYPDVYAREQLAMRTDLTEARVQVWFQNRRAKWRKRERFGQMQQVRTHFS
# Chain of HOXB9 (Homo sapiens, UniProt P17482 171-250, T197M) (P17482 171-250 T197M): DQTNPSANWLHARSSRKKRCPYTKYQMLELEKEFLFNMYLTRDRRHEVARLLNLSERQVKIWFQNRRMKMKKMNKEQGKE
# Chain of HOXB9 (Homo sapiens, UniProt P17482 171-250) (P17482 171-250): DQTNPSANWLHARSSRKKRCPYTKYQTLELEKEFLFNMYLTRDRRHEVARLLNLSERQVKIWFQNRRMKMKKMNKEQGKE
# Chain of HOXC10 (Homo sapiens, UniProt Q9NYD6 254-340) (Q9NYD6 254-340): as the sequence (Q9NYD6 254-340 K271E) above, with E18K counted along it
sequence,measurement,setting,value
GAGTCTCC,binding signal,[1],"8.54 upbm affinity estimate (log intensity, higher = more binding, comparable within an allelic series)"
same,binding signal,[2],"10 upbm affinity estimate (log intensity, higher = more binding, comparable within an allelic series)"
same,binding signal,[3],"8.49 upbm affinity estimate (log intensity, higher = more binding, comparable within an allelic series)"
same,binding signal,[4],"9.99 upbm affinity estimate (log intensity, higher = more binding, comparable within an allelic series)"
same,binding signal,[5],"8.45 upbm affinity estimate (log intensity, higher = more binding, comparable within an allelic series)"
CTGCTCCC,binding signal,[1],"8.68 upbm affinity estimate (log intensity, higher = more binding, comparable within an allelic series)"
same,binding signal,[2],"10.1 upbm affinity estimate (log intensity, higher = more binding, comparable within an allelic series)"
same,binding signal,[3],"8.67 upbm affinity estimate (log intensity, higher = more binding, comparable within an allelic series)"
same,binding signal,[4],"10.1 upbm affinity estimate (log intensity, higher = more binding, comparable within an allelic series)"
same,binding signal,[6],"7.16 upbm affinity estimate (log intensity, higher = more binding, comparable within an allelic series)"
same,binding signal,[5],"8.65 upbm affinity estimate (log intensity, higher = more binding, comparable within an allelic series)"
same,binding signal,[7],"7.2 upbm affinity estimate (log intensity, higher = more binding, comparable within an allelic series)"
same,binding signal,[8],"7.01 upbm affinity estimate (log intensity, higher = more binding, comparable within an allelic series)"
AATTATAT,binding signal,[1],"9.99 upbm affinity estimate (log intensity, higher = more binding, comparable within an allelic series)"
same,binding signal,[9],"11.1 upbm affinity estimate (log intensity, higher = more binding, comparable within an allelic series)"
same,binding signal,[10],"9.99 upbm affinity estimate (log intensity, higher = more binding, comparable within an allelic series)"
GCCTTCCC,binding signal,[1],"8.39 upbm affinity estimate (log intensity, higher = more binding, comparable within an allelic series)"
same,binding signal,[11],"9.49 upbm affinity estimate (log intensity, higher = more binding, comparable within an allelic series)"
same,binding signal,[3],"8.31 upbm affinity estimate (log intensity, higher = more binding, comparable within an allelic series)"
same,binding signal,[12],"9.55 upbm affinity estimate (log intensity, higher = more binding, comparable within an allelic series)"
same,binding signal,[13],"9.63 upbm affinity estimate (log intensity, higher = more binding, comparable within an allelic series)"
same,binding signal,[14],"6.64 upbm affinity estimate (log intensity, higher = more binding, comparable within an allelic series)"
same,binding signal,[15],"6.59 upbm affinity estimate (log intensity, higher = more binding, comparable within an allelic series)"
same,binding signal,[5],"8.38 upbm affinity estimate (log intensity, higher = more binding, comparable within an allelic series)"
same,binding signal,[16],"9.61 upbm affinity estimate (log intensity, higher = more binding, comparable within an allelic series)"
same,binding signal,[17],"6.59 upbm affinity estimate (log intensity, higher = more binding, comparable within an allelic series)"
AGTCGTTA,binding signal,[1],"10 upbm affinity estimate (log intensity, higher = more binding, comparable within an allelic series)"
same,binding signal,[2],"12.2 upbm affinity estimate (log intensity, higher = more binding, comparable within an allelic series)"
same,binding signal,[4],"12.1 upbm affinity estimate (log intensity, higher = more binding, comparable within an allelic series)"
AGCCGCAG,binding signal,[1],"8.34 upbm affinity estimate (log intensity, higher = more binding, comparable within an allelic series)"
same,binding signal,[18],"9.2 upbm affinity estimate (log intensity, higher = more binding, comparable within an allelic series)"
same,binding signal,[19],"9.21 upbm affinity estimate (log intensity, higher = more binding, comparable within an allelic series)"
same,binding signal,[3],"8.11 upbm affinity estimate (log intensity, higher = more binding, comparable within an allelic series)"
same,binding signal,[20],"9.46 upbm affinity estimate (log intensity, higher = more binding, comparable within an allelic series)"
same,binding signal,[21],"9.21 upbm affinity estimate (log intensity, higher = more binding, comparable within an allelic series)"
same,binding signal,[22],"9.11 upbm affinity estimate (log intensity, higher = more binding, comparable within an allelic series)"
same,binding signal,[23],"9.43 upbm affinity estimate (log intensity, higher = more binding, comparable within an allelic series)"
same,binding signal,[24],"9.12 upbm affinity estimate (log intensity, higher = more binding, comparable within an allelic series)"
same,binding signal,[5],"8.24 upbm affinity estimate (log intensity, higher = more binding, comparable within an allelic series)"
same,binding signal,[25],"9.5 upbm affinity estimate (log intensity, higher = more binding, comparable within an allelic series)"
same,binding signal,[26],"9.18 upbm affinity estimate (log intensity, higher = more binding, comparable within an allelic series)"
CCCGCGGC,binding signal,[1],"8.53 upbm affinity estimate (log intensity, higher = more binding, comparable within an allelic series)"
same,binding signal,[18],"9.28 upbm affinity estimate (log intensity, higher = more binding, comparable within an allelic series)"
same,binding signal,[19],"9.32 upbm affinity estimate (log intensity, higher = more binding, comparable within an allelic series)"
same,binding signal,[3],"8.39 upbm affinity estimate (log intensity, higher = more binding, comparable within an allelic series)"
same,binding signal,[21],"9.34 upbm affinity estimate (log intensity, higher = more binding, comparable within an allelic series)"
same,binding signal,[22],"9.09 upbm affinity estimate (log intensity, higher = more binding, comparable within an allelic series)"
same,binding signal,[24],"9.18 upbm affinity estimate (log intensity, higher = more binding, comparable within an allelic series)"
same,binding signal,[5],"8.48 upbm affinity estimate (log intensity, higher = more binding, comparable within an allelic series)"
same,binding signal,[26],"9.24 upbm affinity estimate (log intensity, higher = more binding, comparable within an allelic series)"
ATAAAATA,binding signal,[1],"9.86 upbm affinity estimate (log intensity, higher = more binding, comparable within an allelic series)"
same,binding signal,[2],"12.3 upbm affinity estimate (log intensity, higher = more binding, comparable within an allelic series)"
same,binding signal,[3],"11.8 upbm affinity estimate (log intensity, higher = more binding, comparable within an allelic series)"
same,binding signal,[27],"10.8 upbm affinity estimate (log intensity, higher = more binding, comparable within an allelic series)"
same,binding signal,[13],"12.5 upbm affinity estimate (log intensity, higher = more binding, comparable within an allelic series)"
same,binding signal,[28],"11.8 upbm affinity estimate (log intensity, higher = more binding, comparable within an allelic series)"
same,binding signal,[4],"11.7 upbm affinity estimate (log intensity, higher = more binding, comparable within an allelic series)"
same,binding signal,[29],"11.6 upbm affinity estimate (log intensity, higher = more binding, comparable within an allelic series)"
same,binding signal,[5],"11.4 upbm affinity estimate (log intensity, higher = more binding, comparable within an allelic series)"
same,binding signal,[16],"11.3 upbm affinity estimate (log intensity, higher = more binding, comparable within an allelic series)"
TCAATAAA,binding signal,[1],"9.75 upbm affinity estimate (log intensity, higher = more binding, comparable within an allelic series)"
same,binding signal,[2],"12.2 upbm affinity estimate (log intensity, higher = more binding, comparable within an allelic series)"
same,binding signal,[30],"11.2 upbm affinity estimate (log intensity, higher = more binding, comparable within an allelic series)"
same,binding signal,[3],"11.8 upbm affinity estimate (log intensity, higher = more binding, comparable within an allelic series)"
same,binding signal,[27],"11 upbm affinity estimate (log intensity, higher = more binding, comparable within an allelic series)"
same,binding signal,[28],"12 upbm affinity estimate (log intensity, higher = more binding, comparable within an allelic series)"
same,binding signal,[4],"11.6 upbm affinity estimate (log intensity, higher = more binding, comparable within an allelic series)"
same,binding signal,[29],"11.7 upbm affinity estimate (log intensity, higher = more binding, comparable within an allelic series)"
same,binding signal,[5],"11.5 upbm affinity estimate (log intensity, higher = more binding, comparable within an allelic series)"
same,binding signal,[16],"11.3 upbm affinity estimate (log intensity, higher = more binding, comparable within an allelic series)"
